± gives the uncertainty stated by the source.
Tested on: FLX1
Test: cell viability z-score within plate (CellTiter-Glo), mean of 3 biological replicates; higher = higher viability relative to plate (less growth inhibition)
Conditions: 2 µM; time (hr): 120
Protocol: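 FLX1 fibrolamellar carcinoma cells (DNAJB1-PRKACA fusion), 600 cells/well in 384-well plates, treated with a Selleck kinase inhibitor library (L1200) at 2 uM for 5 days (120 hr); viability by CellTiter-Glo. A z-score was computed within each plate and averaged over three biological replicates.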

Row | SMILES | cell viability z-score within plate
1 | CCn1c(=O)c(-c2ccc(-c3cncs3)cc2Cl)cc2cnc(Nc3ccc(N4CCN(C)CC4)cc3)nc21 | 0.491 ± 0.12
2 | Cc1[nH]c(/C=C2\C(=O)Nc3ccccc32)c(C)c1CCC(=O)O [Orantinib (TSU-68, SU6668)] | 0.388 ± 0.61
3 | CN1CCC(COc2cnc(-c3cccc(Cn4nc(-c5cccc(C#N)c5)ccc4=O)c3)nc2)CC1 | -0.645 ± 0.46
4 | O=C1Nc2ccc(I)cc2/C1=C/c1cc(Br)c(O)c(Br)c1 | 1.53 ± 0.35
5 | CN1CCN(S(=O)(=O)c2ccc(-c3cnc(N)c(C(=O)Nc4cccnc4)n3)cc2)CC1 | 0.448 ± 0.3
6 | C[C@@]1(C(=O)Nc2ccc(F)nc2)CCCN1c1nc(Nc2cc(C3CC3)n[nH]2)c2cccn2n1 | -1.16 ± 0.41
7 | N#C/C(=C(/N)Sc1ccc(N)cc1)c1ccccc1C(F)(F)F | -0.253 ± 0.36
8 | CCc1cc(Nc2nccc(-c3c(-c4ccc(OC)c(C(=O)Nc5c(F)cccc5F)c4)nc4ccccn34)n2)c(OC)cc1N1CCC(N2CCN(S(C)(=O)=O)CC2)CC1 | 0.744 ± 0.54
9 | COc1cc2ncnc(Oc3ccc(CC(=O)Nc4cnn(C(C)C)c4)cc3)c2cc1OC | -0.525 ± 0.26
10 | CCc1ccc(/C=C2/SC(=S)NC2=O)cc1 | 0.872 ± 0.44
11 | Clc1ccc(C2(c3ccc(-c4cn[nH]c4)cc3)CCNCC2)cc1 | 0.815 ± 0.24
12 | CN1CCN(C2CCN(C(=O)Nc3cc(Oc4ccc(NC(=O)C5(C(=O)Nc6ccc(F)cc6)CC5)c(F)c4)ccn3)CC2)CC1 [Golvatinib (E7050)] | 0.521 ± 0.14
13 | CS(=O)(=O)CCNCc1ccc(-c2ccc3ncnc(Nc4ccc(OCc5cccc(F)c5)c(Cl)c4)c3c2)o1 | 0.842 ± 0.23
14 | CC(C)(O)CC(=O)NCCn1ccc2ncnc(Nc3ccc(Oc4cccc(C(F)(F)F)c4)c(Cl)c3)c21 | -0.891 ± 0.77
15 | Oc1ccc(-c2nc(-c3ccc(F)cc3)c(-c3ccncc3)[nH]2)cc1 | -1.48 ± 1.1
16 | Cc1cnc(NC(=O)Nc2cc(Br)c(C)cc2OC[C@@H]2CNCCO2)cn1 | 0.709 ± 0.31
17 | Cc1cc2c(F)c(Oc3ncnn4cc(OC[C@@H](C)OC(=O)[C@H](C)N)c(C)c34)ccc2[nH]1 | 0.531 ± 0.22
18 | Nc1nccc(Oc2ccc(NC(=O)c3c[nH]cc(-c4ccc(F)cc4)c3=O)cc2F)c1Cl | -0.37 ± 0.32
19 | COc1cc2nccc(Oc3ccc(NC(=O)C4(C(=O)Nc5ccc(F)cc5)CC4)cc3)c2cc1OC [Cabozantinib malate (XL184)] | 0.553 ± 0.015
20 | Nc1nc(N)c(N=O)c(OCC2CCCCC2)n1 | 0.662 ± 0.19

Row | SMILES | cell viability z-score within plate
21 | O=c1c(O)c(-c2ccc(O)c(O)c2)oc2cc(O)cc(O)c12 [Quercetin] | 1.1 ± 0.51
22 | Cc1ccc(C(=O)Nc2ccc(CN3CCN(C)CC3)c(C(F)(F)F)c2)cc1C#Cc1cnc2cccnn12 | -1.09 ± 0.7
23 | Clc1ccc(Nc2nnc(Cc3ccncc3)c3ccccc23)cc1 [Vatalanib (PTK787) 2HCl] | -0.254 ± 0.59
24 | CC1(COc2ccc3c(c2)ncn3-c2ccc3cccc(N4CCC(N)CC4)c3n2)COC1 | 0.0444 ± 0.77
25 | C=CC(=O)Nc1ccc2ncnc(Nc3ccc(OCc4cccc(F)c4)c(Cl)c3)c2c1 | 0.819 ± 0.26
26 | Cn1sc(=O)n(Cc2ccccc2)c1=O | 1.12 ± 0.94
27 | C[C@H](NC(=O)/C(C#N)=C/c1cccc(Br)n1)c1ccccc1 | 0.427 ± 0.59
28 | CO[C@H]1C[C@@H]2CC[C@@H](C)[C@@](O)(O2)C(=O)C(=O)N2CCCC[C@H]2C(=O)O[C@H]([C@H](C)C[C@@H]2CC[C@H](n3cnnn3)[C@H](OC)C2)CC(=O)[C@H](C)/C=C(\C)[C@@H](O)[C@@H](OC)C(=O)[C@H](C)C[C@H](C)/C=C/C=C/C=C/1C [Zotarolimus(ABT-578)] | 0.264 ± 0.45
29 | CS(=O)(=O)N1CCN(Cc2cc3nc(-c4cccc5[nH]ncc45)nc(N4CCOCC4)c3s2)CC1 [Pictilisib (GDC-0941)] | 1.08 ± 0.18
30 | CN1CCC(CNc2ccc3ncc(-c4cccc(OC(F)(F)F)c4)n3n2)CC1 [SGI-1776 free base] | 0.436 ± 0.2
31 | CO[C@H]1C[C@@H]2CC[C@@H](C)[C@@](O)(O2)C(=O)C(=O)N2CCCC[C@H]2C(=O)O[C@H]([C@H](C)C[C@@H]2CC[C@@H](OC(=O)C(C)(CO)CO)[C@H](OC)C2)CC(=O)[C@H](C)/C=C(\C)[C@@H](O)[C@@H](OC)C(=O)[C@H](C)C[C@H](C)/C=C/C=C/C=C/1C | -0.0698 ± 1.1
32 | FC(F)c1nc2ccccc2n1-c1nc(N2CCOCC2)nc(N2CCOCC2)n1 | 0.852 ± 0.61
33 | OCCn1cc(-c2ccc3c(c2)CC/C3=N\O)c(-c2ccncc2)n1 | 0.788 ± 0.054
34 | C#Cc1cccc(Nc2ncnc3cc(OC)c(OCCCCCCC(=O)NO)cc23)c1 | -0.217 ± 0.35
35 | CC(C)CCN1c2nc(Nc3cc(F)c(O)c(F)c3)ncc2N(C)C(=O)C1C (stereo not given) | -0.812 ± 0.59
36 | NCC(=O)Nc1ccc(-n2nc(C(F)(F)F)cc2-c2ccc3c(ccc4ccccc43)c2)cc1 | 0.225 ± 0.2
37 | COc1cc2c(Oc3ccc(NC(=O)C4(C(=O)Nc5ccc(F)cc5)CC4)cc3F)ccnc2cc1OCCCN1CCOCC1 | -0.77 ± 2.3
38 | O=C(Nc1cc(C(F)(F)F)cc(C(F)(F)F)c1)c1cc(Cl)ccc1O | -0.692 ± 0.5
39 | O=C(NCc1ccccc1)c1csc(Nc2ccncn2)n1 [Thiazovivin] | -0.686 ± 0.81
40 | CN(C)CCOc1ccc(-c2nc(-c3ccncc3)c(-c3ccc4c(c3)CC/C4=N\O)[nH]2)cc1 | 0.259 ± 0.2
